# Experimental data reported in PubChem BioAssay AID818 (SRMLSC, 2007).
# Hit rate of the full screen: of about 140,000 compounds, about 2,100 (1.5%) were called active. What follows is part of a selection rich in actives, with near analogues and random picks from the rest. A number with no mark means an inactive call.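 The calls were made as follows: active = viability at or under a set limit, the compound median less 4 SD (cut at about 6% in these data); inactive = the rest.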
# Assay: primary screen for growth suppressors in beta-catenin knockout HCT116 cells (colon tumor, human) (AID 818);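 also: 0% = Hyamine 1622 control at 20 µM and 100% = untreated cell control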
# Settings: CellTiter-Glo, 60 h, at 10 µM, hits give low values
row,Structure (SMILES),viability
1,CCC1CCc2c(sc(NC(C)=O)c2C#N)C1 (stereo not drawn),101%
2,COC(C(=O)NCc1ccccc1C)c1ccccc1 (stereo not drawn),90%
3,COc1ccc(C(=O)Nc2c(Cl)cc(Cl)cc2C(=O)N2CCC(C)CC2)cc1,77.2%
4,Cc1cc(C)c2nc3nc(C)cc(C)c3c(N)c2c1,1.48% (active)
5,Cc1cc(C)nc(NC(=O)c2cccc([N+](=O)[O-])c2)c1,97.8%
6,CCc1ccc(NC2Nc3cc(C)nn3S2)cc1 (stereo not drawn),95.4%
7,COc1cccc2sc(Nc3nc(C)c(C(C)=O)s3)nc12,5.29% (active)
8,Cc1ccc(C(=O)NCC2CCCO2)o1 (stereo not drawn),106%
9,C=CCn1c(SCc2ccc(Cl)c(Cl)c2)nnc1C(CO)NC(=O)c1ccc(OC)cc1 (stereo not drawn),90.7%
10,CCCCOc1ccc(C(=O)NCc2ccncc2)cc1,70.7%
11,CCN(CC)S(=O)(=O)c1cccc(C(=O)Nc2ccccc2)c1,80.8%
12,CCc1cccc(C)c1NC(=O)COC(=O)Cc1ccsc1,80.8%
13,O=C1/C(=C\c2cccnc2)CN(Cc2ccccc2)C/C1=C\c1cccnc1,5.51% (active)
14,COc1cccc(-n2c(SCC(=O)c3c[nH]c4ccccc34)nc3ccccc3c2=O)c1,73.3%
15,COc1ccccc1-n1nnnc1S(=O)(=O)Cc1ccc(Cl)cc1,2.91% (active)
16,COc1ccc(-n2c(=S)[nH]c3sc4c(c3c2=O)CCc2ccccc2-4)cc1,81%
17,COc1cccc2sc(NNC(=O)c3nc4ccccc4s3)nc12,14.9%
18,Cc1cc(N2CCOCC2)nc(-c2ccc(Br)cc2)n1,82.4%
19,NC(N)=N/N=C/c1ccc(OCc2ccc(Cl)cc2Cl)cc1,1.64% (active)
20,Cc1nc2ccccc2cc1O,92.2%
21,COc1ccc(-n2c(C)nc3c(cnn3-c3ccccc3)c2=O)cc1,29.9%

row,Structure (SMILES),viability
1,CCCCc1nc(NCCN)c(C#N)c2c1CSC(C)(C)C2,1.71% (active)
2,S=C(NCc1ccc(Cl)cc1)NC12CC3CC(CC(C3)C1)C2,3.01% (active)
3,CCOC(=O)c1c(NC(=O)C2(C)Cc3ccccc3C(=O)O2)sc2c1CCCC2 (stereo not drawn),79.4%
4,CCCC1OC23CCCCC2C(C#N)(C#N)C1(C#N)C(=N)O3 (stereo not drawn),85.5%
5,CCc1ccc2c(c1)C1(NN=C(c3ccccc3)S1)C(=O)N2 (stereo not drawn),4.17% (active)
6,Cc1ccc(SCC(=O)c2sc(-c3ccccc3)nc2C)cc1,94.5%
7,CCC(CC)C(=O)N1CC(=O)Nc2ccc(Br)cc2C1c1ccccc1 (stereo not drawn),80.3%
8,NC(=O)c1ccccc1N=Cc1ccc2ccccc2c1,35.3%
9,c1ccc(C2CNCc3c2ccc2ccccc32)cc1 (stereo not drawn),11.3%
10,c1ccc2c(c1)C(=NC1CCCCC1)NC2=NC1CCCCC1,5.56% (active)
11,Cc1c(Cl)cccc1NC(=O)Nc1ccc(C(=O)N2CCCC2)cc1,70.1%
12,CNC(=O)c1csc(-c2ccccc2)n1,96.8%
13,O=C(COC(=O)/C=C/c1ccc(S(=O)(=O)N2CCCCCC2)cc1)NCc1ccccc1Cl,106%
14,COc1ccc(OC)c(-c2c(=O)n(OCc3ccccc3Br)c3ccccc3[n+]2[O-])c1,74.9%
15,O=C(NN1C(=O)C2C3C=CC(C3)C2C1=O)c1ccco1 (stereo not drawn),93.7%
16,C[C@@H](O)c1nc2ccccc2n1N,96%
17,CC(C[N+](C)(C)C)OC(N)=O (stereo not drawn),1.28% (active)
18,Cn1c(C(=O)NCCN2CCc3ccccc3C2)cc2c(=O)[nH]c3ccccc3c21,87.4%
19,O=C1CCCCC(=O)c2ccccc2N1,101%
20,CCc1ccc(NC(=O)C(C)OC(=O)/C=C/c2cccc([N+](=O)[O-])c2)cc1 (stereo not drawn),90.3%
21,O=C(/C=C\c1ccc2c(c1)OCO2)NC1(C(=O)Nc2ccc3c(c2)OCCO3)CCCCC1,102%

row,Structure (SMILES),viability
1,CN1CCN(CCCNC(=O)c2cc3c(=O)oc4ccccc4c3s2)CC1,92%
2,COc1ccc(CC(=O)Nc2ccc(C(=O)NC(C)(C)C)cc2)cc1,84.5%
3,Cc1[nH]n(-c2ccc(Cl)cc2)c(=O)c1/C=N/n1c(C)nc2ccccc2c1=O,22.4%
4,CCCOC(=O)c1c(NC(=O)c2cnn3c2NC(c2ccccc2)CC3C(F)(F)F)sc2c1CCCC2 (stereo not drawn),61%
5,O=[N+]([O-])c1c(NCCO)cc(Sc2nc3ccccc3s2)c2nonc12,1.67% (active)
6,CC1(C)CC(=O)C/C(=N\NC(=O)c2cccs2)C1,93%
7,C=CCn1c(SCC(N)=O)nnc1-c1cc2c(s1)CCC(CC)C2 (stereo not drawn),91.1%
8,Cc1nc(NCCN)c(C#N)c2c1COC(C)(C)C2,94.1%
9,Cc1cc2oc(=O)cc(CN3CCN(S(=O)(=O)c4cccs4)CC3)c2cc1C(C)C,76.9%
10,CN(C)S(=O)(=O)c1cccc(C(=O)Nc2cccnc2)c1,97.9%
11,FC(F)(F)c1cccc(NC(=S)Nc2cccc(Cl)c2)c1,5.77% (active)
12,CC(=O)NC(C)c1nc2ccccc2n1Cc1ccccc1F (stereo not drawn),102%
13,Oc1ccc(/C=N/NC2=NCCCCC2)c(O)c1,94.7%
14,CCCCOc1ccc(C(=O)NN2CCN(C)CC2)cc1,87.1%
15,CC(=O)OC(C)C[N+](C)(C)C (stereo not drawn),102%
16,CCOC(=O)C1=C(C)NC(=S)NC1c1cccs1 (stereo not drawn),84.5%
17,CCN1CN(Cc2ccccc2)CNC1=S,94.5%
18,CC(C)(C)SCCNC(=O)c1cccc([N+](=O)[O-])c1,97.8%
19,CCOC(=O)C(NC(=O)CC(C)C)(Nc1sc2c(c1C(N)=O)CCCC2)C(F)(F)F (stereo not drawn),97.2%
20,CC1CCCC(NC(=O)COC(=O)[C@@H]2CC(O)CN2S(=O)(=O)c2ccc3c(c2)OCCO3)C1C (stereo partly drawn),96.2%
21,O=c1[nH]n(-c2cccc(Cl)c2)c2ncccc12,85.9%
